# Active and inactive are the calls of the source. The calls were made as follows: active = hit-call score of the fitted dose curve at least 0.9, where 1 is the maximum; inactive = score below 0.9.
# Assays:
# [1] = read-out: Macrophage colony-stimulating factor (MCSF), CSF1 (gene 1435); experiment: BSK_hDFCGF_MCSF: BioMAP Diversity Plus: hDFCGF Assay for Macrophage colony-stimulating factor (MCSF) Biomarker Activity (AID 2283060); conditions: primary human foreskin fibroblasts; actives raise or lower the signal
# Method in brief: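 Human foreskin fibroblast primary cultures; M-CSF measured by ELISA 24 hours after chemical dosing. Bidirectional fitting relative to DMSO, with overt cytotoxicity tracked by parallel SRB total-protein staining (0.1% SRB, 10% TCA fixation, 560 nm).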
# [2] = BSK_hDFCGF_SRB: Viability Assessment in the BioMAP Diversity Plus: hDFCGF Assay (AID 2283061); conditions: primary human foreskin fibroblasts;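 also: cells exposed to compound for 24 h before the read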
# Method in brief: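 Human foreskin fibroblasts in 96-well plates were treated 24 h. Total protein was measured by 0.1% SRB staining after 10% TCA fixation, read at 560 nm. Data were fitted bidirectionally against DMSO.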
# [3] = read-out: TIMP metallopeptidase inhibitor 1 (TIMP1), TIMP1 (gene 7076); experiment: BSK_hDFCGF_TIMP1: BioMAP Diversity Plus: hDFCGF Assay for TIMP metallopeptidase inhibitor 1 (TIMP1) Biomarker Activity (AID 2283062); conditions: primary human foreskin fibroblasts; actives raise or lower the signal
# Method in brief: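 Human foreskin fibroblast primary cultures dosed for 24 h; secreted/surface TIMP-1 quantified by ELISA. Bidirectional curve fitting against DMSO baseline; cytotoxicity tracked in parallel cultures by SRB total-protein staining.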
# [4] = read-out: Monokine induced gamma interferon (MIG), CXCL9 (gene 4283); experiment: BSK_hDFCGF_MIG: BioMAP Diversity Plus: hDFCGF Assay for Monokine induced gamma interferon (MIG) Biomarker Activity (AID 2283063); conditions: primary human foreskin fibroblasts; actives raise or lower the signal
# Method in brief: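 MIG/CXCL9 measured by ELISA 24 h after dosing primary human skin fibroblasts. Activity fitted in both directions against DMSO controls. Cytotoxicity was checked in parallel cultures by SRB staining read at 560 nm.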
# [5] = read-out: Matrix Metallopeptidase 1 (MMP1), MMP1 (gene 4312); experiment: BSK_hDFCGF_MMP1: BioMAP Diversity Plus: hDFCGF Assay for Matrix Metallopeptidase 1 (MMP1) Biomarker Activity (AID 2283064); conditions: primary human foreskin fibroblasts; actives raise or lower the signal
# Method in brief: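 ELISA read-out of MMP1 from human foreskin fibroblasts (primary skin cells), 24 h post-dose. Gain or loss of signal was fitted bidirectionally versus DMSO negative control; cytotoxicity was checked by SRB in parallel cultures.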
# [6] = read-out: Vascular cell adhesion molecule 1 (VCAM1), VCAM1 (gene 7412); experiment: BSK_hDFCGF_VCAM1: BioMAP Diversity Plus: hDFCGF Assay for Vascular cell adhesion molecule 1 (VCAM1) Biomarker Activity (AID 2283065); conditions: primary human foreskin fibroblasts; actives raise or lower the signal;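 as to AC50: VCAM-1 protein level quantified by ELISA after 24 h chemical exposure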
# Method in brief: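 Human foreskin fibroblast primary cells dosed with chemical, VCAM-1 measured by ELISA at 24 h. Bidirectional curve fitting relative to DMSO as negative control/baseline.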
# [7] = read-out: Plasminogen activator inhibitor-1 (PAI1), SERPINE1 (gene 5054); experiment: BSK_hDFCGF_PAI1: BioMAP Diversity Plus: hDFCGF Assay for Plasminogen activator inhibitor-1 (PAI1) Biomarker Activity (AID 2283066); conditions: primary human foreskin fibroblasts; actives raise or lower the signal
# Method in brief: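 Fibroblasts from human foreskin were treated with test chemical. After 24 h, PAI-1 was measured by ELISA. Activity was fitted in both directions relative to DMSO.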
# [8] = read-out: Intercellular Adhesion Molecule 1 (ICAM1), ICAM1 (gene 3383); experiment: BSK_KF3CT_ICAM1: BioMAP Diversity Plus: KF3CT Assay for Intercellular Adhesion Molecule 1 (ICAM1) Biomarker Activity (AID 2283067); conditions: primary human keratinocytes with fibroblasts; actives raise or lower the signal
# Method in brief: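 Human keratinocyte–foreskin fibroblast co-culture was treated for 24 h. Cell-surface ICAM-1 was quantified by ELISA, fitted bidirectionally relative to DMSO. Cytotoxicity was checked in parallel cultures by SRB total-protein staining.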
# [9] = read-out: Interferon-gamma inducible Protein 10 (IP10), CXCL10 (gene 3627); experiment: BSK_KF3CT_IP10: BioMAP Diversity Plus: KF3CT Assay for Interferon-gamma inducible Protein 10 (IP10) Biomarker Activity (AID 2283068); conditions: primary human keratinocytes with fibroblasts; actives raise or lower the signal
# Method in brief: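 Signal is secreted/surface IP-10 by ELISA in a human primary skin co-culture of keratinocytes and foreskin fibroblasts, taken 24 h post-dosing; DMSO served as negative control.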
# [10] = BSK_KF3CT_SRB: Viability Assessment in the BioMAP Diversity Plus: KF3CT Assay (AID 2283069); conditions: primary human keratinocytes with fibroblasts;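 also: total protein by sulforhodamine B staining as a cytotoxicity measure; read 24 h after compound addition; fitted for both signal gain and loss against DMSO baseline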
# Method in brief: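 SRB read-out at 560 nm (0.1% stain, TCA-fixed cells) gauges overt cytotoxicity in a human skin keratinocyte–fibroblast co-culture 24 h post-dosing. Signal change was fitted bidirectionally relative to DMSO control.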
smiles,measurement,setting,value
CCCCC(CC)COC(=O)CC(C(=O)OCC(CC)CCCC)S(=O)(=O)O (stereo not drawn),AC50,[1],9.34 µM (active)
same,AC50,[2],24.4 µM (active)
same,AC50,[3],20 µM (active)
same,AC50,[4],11.8 µM (active)
same,AC50,[5],25.7 µM (active)
same,AC50,[6],6.62 µM (active)
same,AC50,[7],9.12 µM (active)
same,AC50,[8],11.8 µM (active)
same,AC50,[9],6.69 µM (active)
same,AC50,[10],8.47 µM (active)
NS(=O)(=O)c1cc2c(cc1Cl)NCNS2(=O)=O,outcome,[1],inactive
same,outcome,[2],inactive
same,outcome,[4],inactive
same,outcome,[5],inactive
same,outcome,[6],inactive
same,outcome,[7],inactive
same,outcome,[8],inactive
same,outcome,[9],inactive
Cc1ccc(C(C)C)c(O)c1,outcome,[1],inactive
same,outcome,[2],inactive
same,outcome,[4],inactive
same,outcome,[5],inactive
same,outcome,[6],inactive
same,outcome,[7],inactive
same,outcome,[8],inactive
same,outcome,[9],inactive
CCOC(=O)CCC(=O)OCC,outcome,[1],inactive
same,outcome,[2],inactive
same,outcome,[3],inactive
same,outcome,[4],inactive
same,outcome,[5],inactive
same,outcome,[6],inactive
same,outcome,[7],inactive
same,outcome,[8],inactive
same,outcome,[9],inactive
same,outcome,[10],inactive
Cc1ccc(Cl)cc1,outcome,[1],inactive
same,outcome,[2],inactive
same,outcome,[3],inactive
same,outcome,[4],inactive
same,outcome,[5],inactive
same,outcome,[6],inactive
same,outcome,[7],inactive
same,outcome,[8],inactive
same,outcome,[9],inactive
same,outcome,[10],inactive
C=CCc1ccc(O)c(OC)c1,outcome,[1],inactive
same,outcome,[2],inactive
same,outcome,[3],inactive
same,outcome,[4],inactive
same,outcome,[5],inactive
same,outcome,[6],inactive
same,outcome,[7],inactive
same,outcome,[8],inactive
same,outcome,[9],inactive
same,outcome,[10],inactive
C[Si]1(C)O[Si](C)(C)O[Si](C)(C)O[Si](C)(C)O1,outcome,[1],inactive
same,outcome,[2],inactive
same,outcome,[4],inactive
same,outcome,[5],inactive
same,outcome,[6],inactive
same,outcome,[7],inactive
same,outcome,[8],inactive
same,outcome,[9],inactive
Cc1ccc(N(C)C)cc1,outcome,[1],inactive
same,outcome,[2],inactive
same,outcome,[4],inactive
same,outcome,[5],inactive
same,outcome,[6],inactive
same,outcome,[7],inactive
same,outcome,[8],inactive
same,outcome,[9],inactive
CC(C)(C)c1cc(O)c(C(C)(C)C)cc1O,AC50,[1],17.6 µM (active)
same,outcome,[2],inactive
same,AC50,[4],20 µM (active)
same,outcome,[5],inactive
same,AC50,[6],20 µM (active)
same,outcome,[7],inactive
same,outcome,[8],inactive
same,outcome,[9],inactive
COC(=O)c1ccc(O)cc1,outcome,[1],inactive
same,outcome,[2],inactive
same,outcome,[3],inactive
same,outcome,[4],inactive
same,outcome,[5],inactive
same,outcome,[6],inactive
same,outcome,[7],inactive
same,outcome,[8],inactive
same,outcome,[9],inactive
same,outcome,[10],inactive
CCNc1cccc(C)c1,outcome,[1],inactive
same,outcome,[2],inactive
same,outcome,[3],inactive
same,outcome,[4],inactive
same,outcome,[5],inactive
same,outcome,[6],inactive
same,outcome,[7],inactive
same,outcome,[8],inactive
same,outcome,[9],inactive
same,outcome,[10],inactive
Cc1nc(C)nc(N2C[C@@H](C)N(c3ccnc([C@@H](C)O)n3)[C@@H](C)C2)n1,outcome,[1],inactive
same,outcome,[2],inactive
same,outcome,[4],inactive
same,outcome,[5],inactive
same,outcome,[6],inactive
same,outcome,[7],inactive
same,outcome,[8],inactive
same,outcome,[9],inactive
Cc1cc(NC(=O)C(=O)O)cc(C)c1Oc1ccc(O)c2c1CCC2,outcome,[1],inactive
same,outcome,[2],inactive
same,outcome,[3],inactive
same,outcome,[4],inactive
same,outcome,[5],inactive
same,outcome,[6],inactive
same,outcome,[7],inactive
same,outcome,[8],inactive
same,outcome,[9],inactive
same,outcome,[10],inactive
CCCCCCCCCCCC(=O)OC,outcome,[1],inactive
same,outcome,[2],inactive
same,outcome,[4],inactive
same,outcome,[5],inactive
same,outcome,[6],inactive
same,outcome,[7],inactive
same,outcome,[8],inactive
same,outcome,[9],inactive
Nc1ccc(S(=O)(=O)c2ccc(N)cc2)cc1,outcome,[1],inactive
same,outcome,[2],inactive
same,outcome,[4],inactive
same,outcome,[5],inactive
same,outcome,[6],inactive
same,outcome,[7],inactive
same,outcome,[8],inactive
same,outcome,[9],inactive
CC(CO)OC(C)CO (stereo not drawn) (tested in a mixture with another compound),outcome,[1],inactive
same,outcome,[2],inactive
same,outcome,[3],inactive
same,outcome,[4],inactive
same,outcome,[5],inactive
same,outcome,[6],inactive
same,outcome,[7],inactive
same,outcome,[8],inactive
same,outcome,[9],inactive
same,outcome,[10],inactive
CN[C@H]1CC[C@@H](c2ccc(Cl)c(Cl)c2)c2ccc(S(N)(=O)=O)cc21,AC50,[1],20 µM (active)
same,AC50,[2],28.1 µM (active)
same,AC50,[4],34.5 µM (active)
same,AC50,[5],32.2 µM (active)
same,AC50,[6],11.9 µM (active)
same,AC50,[7],23.9 µM (active)
same,AC50,[8],31.6 µM (active)
same,AC50,[9],28.3 µM (active)
same,AC50,[10],30.6 µM (active)
Cc1ccc2ncccc2c1,outcome,[1],inactive
same,outcome,[2],inactive
same,outcome,[4],inactive
same,outcome,[5],inactive
same,outcome,[6],inactive
same,outcome,[7],inactive
same,outcome,[8],inactive
same,outcome,[9],inactive
same,outcome,[10],inactive
CCCCCCCCCCCCCO,AC50,[1],13.7 µM (active)
same,AC50,[2],13.1 µM (active)
same,AC50,[4],24.3 µM (active)
same,AC50,[5],15.6 µM (active)
same,AC50,[6],9.95 µM (active)
same,AC50,[7],12.9 µM (active)
same,AC50,[8],36.7 µM (active)
same,AC50,[9],36.2 µM (active)
same,AC50,[10],31.9 µM (active)
COc1ccc(S(=O)(=O)N2C(=O)[C@@](c3ccccc3OC)(N3C[C@H](O)C[C@H]3C(=O)N(C)C)c3cc(Cl)ccc32)c(OC)c1,outcome,[1],inactive
same,AC50,[2],26.5 µM (active)
same,outcome,[4],inactive
same,AC50,[5],4.5 µM (active)
same,outcome,[6],inactive
same,outcome,[7],inactive
same,outcome,[8],inactive
same,outcome,[9],inactive
same,outcome,[10],inactive
CCCCCCCC=O,outcome,[1],inactive
same,outcome,[2],inactive
same,outcome,[4],inactive
same,outcome,[5],inactive
same,outcome,[6],inactive
same,outcome,[7],inactive
same,outcome,[8],inactive
same,outcome,[9],inactive
same,outcome,[10],inactive
CCCCCCC(=O)OCC,outcome,[1],inactive
same,outcome,[2],inactive
same,outcome,[4],inactive
same,outcome,[5],inactive
same,outcome,[6],inactive
same,outcome,[7],inactive
same,outcome,[8],inactive
same,outcome,[9],inactive
same,outcome,[10],inactive
